UBC9 SUMO inh = inhibitors of human SUMOylation (UBC9). P63279. HTRF SUMOylation assay, SAE1/SAE2 + UBC9, in vitro. inhibition, % at 35 µM. 290,000 compounds, 0.36% hits; in the data active means inhibition above about 50%, passing the limit was not always enough
Target sequence (P63279 whole entry, looked up): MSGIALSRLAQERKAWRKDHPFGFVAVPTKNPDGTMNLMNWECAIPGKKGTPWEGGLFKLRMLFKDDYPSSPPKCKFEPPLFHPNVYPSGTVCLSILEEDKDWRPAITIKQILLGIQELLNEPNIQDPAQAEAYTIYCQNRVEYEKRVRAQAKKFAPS
S1P4 antagonist = antagonists of human S1P4 receptor. O95977. S1P4-expressing cells, antagonist mode, reporter read-out. inhibition, % at 4.98 µM. 220,000 compounds, 0.26% hits. AID 1510; in the data active means inhibition above about 29%;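 further: 0% = wells stimulated with agonist and 100% = vehicle wells without agonist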
p97 inhibitor = inhibitors of human p97 ATPase | P55072 | recombinant p97 ATPase, Kinase-Glo ATP luminescence, 3 h | inhibition, % at 8 µM | 220,000 compounds, 0.42% hits | AID 1481; in the data active means inhibition above about 15%;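 further: 0% = DMSO vehicle and 100% = wells lacking enzyme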
DTT redox prof = compounds producing H2O2 with reducing agent – biochemical, NIH compound library profiling, artefact control for MLSCN library redox annotation, primary screen; DTT-dependent redox cycling H2O2, phenol red/HRP absorbance; 100% = 100 µM peroxide control, 0% = buffer; activation, % at 10 µM; 200,000 compounds, 0.03% hits; AID 878;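 active means activation of at least 50% relative to the plate's high and low controls in the primary single-dose screen; inactive means activation below 50%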;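 further: compound incubated with DTT at 0.8 mM final as the reducing agent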
S1P4 ag = activates the human S1P4 receptor; 220,000 compounds, 0.35% hits; activation, % at 4.98 µM; S1P4-expressing cell line, agonist reporter assay; O95977; in the data active means activation above about 11%;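 further: 0% = DMSO vehicle and 100% = reference agonist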
S1P3 antag = blocks the human S1P3 receptor. Q99500. CHO S1P3 NFAT-BLA reporter, FRET fluorescence, antagonist mode. inhibition, % at 4.98 µM. 170,000 compounds, 0.27% hits. AID 485;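 active means inhibition above the plate cutoff, the mean inhibition of test wells on that plate plus 3 SD, cut at about 28% in these data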;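 further: cells challenged with S1P at its EC80 of 0.8 µM; blue over green emission ratio from cleaved BLA substrate after 4 h stimulation; 0% = S1P-stimulated wells and 100% = unstimulated DMSO-only wells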
Target sequence (Q99500 whole entry, looked up): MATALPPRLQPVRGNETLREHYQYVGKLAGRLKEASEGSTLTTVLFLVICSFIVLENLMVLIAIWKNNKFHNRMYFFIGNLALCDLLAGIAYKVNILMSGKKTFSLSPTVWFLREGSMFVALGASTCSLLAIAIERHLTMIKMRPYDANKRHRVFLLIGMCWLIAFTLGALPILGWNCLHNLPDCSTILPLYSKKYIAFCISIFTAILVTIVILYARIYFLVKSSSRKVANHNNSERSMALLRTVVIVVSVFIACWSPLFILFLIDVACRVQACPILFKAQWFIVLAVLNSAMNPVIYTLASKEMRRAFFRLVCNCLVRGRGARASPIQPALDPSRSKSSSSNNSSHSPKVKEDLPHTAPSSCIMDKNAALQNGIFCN
* hit, by the source's call; · = not tested or not shown; ! = not active in a repeat. Shown are actives, neighbours in structure and some others; about 1.1% of the full set was active somewhere.

SMILES	UBC9 SUMO inh	S1P4 antagonist	p97 inhibitor	DTT redox prof	S1P4 ag	S1P3 antag
CC(C)(Sc1cc(C(C)(C)C)c(O)c(C(C)(C)C)c1)Sc1cc(C(C)(C)C)c(O)c(C(C)(C)C)c1	-11.7	-18.6	5.0	5.4	49.1*	-4.0
CCc1nnc(NC(=O)CSc2nnc(-c3cc4ccccc4cc3O)n2CCOC)s1	-3.5	-14.5	17.0*	-1.4	-0.2	9.0
CCN(CC)C(=O)c1sc2nc(-c3ccncc3)[nH]c(=O)c2c1C	51.9*	1.6	8.2	-1.1	0.8	-14.0
CC1CCCC(NC(=O)c2ccc(CNc3c(N4CCCC4)c(=O)c3=O)cc2)C1C (configuration not stated)	0.2	1.5	-0.3	-2.3	-1.0	-8.4
C=CCn1c(=N)c(C(=O)NCCCOC)cc2c(=O)n3cccc(C)c3nc21	25.9	-22.8	3.2	1.2	8.9	-16.2
NNC(=O)CCc1ccc(S(=O)(=O)N2CCOCC2)cc1	-6.1	9.3	3.2	0.1	0.4	-14.2
Cc1cc(C)cc(Oc2coc3c(CN(C)C)c(O)ccc3c2=O)c1	51.3*	·	·	·	·	·
Cc1noc(C)c1C(=O)Nc1nnc(-c2ccccc2)s1	-6.9	101.6*	5.7	1.0	-1.4	-5.8
CN(C)S(=O)(=O)c1ccc(C(=O)N2CC(=O)Nc3ccc(F)cc3C2c2ccc(F)cc2)cc1 (configuration not stated)	-3.5	·	·	·	·	·
CCNC(=O)COC(=O)c1cc(-c2ccco2)nc2ccccc12	43.5	-3.1	7.5	·	-0.8	-9.5
COc1cc(Cc2cnc(N)nc2N)cc(OC)c1OC	-9.5	12.3	7.4	0.5	18.0*!	-16.6
CCC(=O)N1CCN(CCN=Cc2c(O)n(C3CCCCC3)c(=O)n(C3CCCCC3)c2=O)CC1	·	·	·	·	·	10.0
Cn1c(COc2ccccc2O)[n+](C)c2ccccc21	22.5	·	·	·	·	·
O=C(COn1nnc2ccccc21)N1CCN(Cc2ccccc2)CC1	0.1	-10.1	2.4	-0.8	0.6	-10.9
CC(C)(C)C(=O)/C=C(\N)c1ccncc1	14.8	7.9	3.0	1.6	0.5	-3.3
COc1ccccc1CCN=C(N)NS(=O)(=O)c1cc(F)ccc1F	17.2	·	·	·	·	·
CC(C)C(C(=O)NCc1ccco1)N(C(=O)CNS(=O)(=O)c1ccc(Cl)cc1)C1CCCC1 (configuration not stated)	-14.2	8.3	-4.9	-0.3	11.3*	14.3
CCOC(=O)c1nn(-c2ccc3c(c2)CCN3C(C)=O)cc1O	52.5*	7.4	6.0	-1.7	-1.1	·
Cc1ccc2nc3cc([N+](=O)[O-])cc([N+](=O)[O-])c3cc2c1	14.3	29.3*	5.9	-1.4	0.3	-4.7
CCOC(=O)C(C)Oc1cccc2c(=O)n(CC(=O)NCCc3ccccc3)ccc12 (configuration not stated)	30.4	-15.9	-6.2	·	1.2	19.2
O=C(NCc1ccccc1F)C1CCN(C(=O)NCc2ccccc2)CC1	18.9	3.2	1.9	1.6	-0.6	67.9*
O=C(COC(=O)CCOc1ccccc1)Nc1ncc(Cl)cc1Cl	-9.4	-4.2	1.2	0.5	0.3	-6.4
Cc1cc(NC(=O)c2cc(-c3ccccn3)nc3ccccc23)no1	-24.6	-8.1	4.8	0.3	0.4	0.9
COc1ccc(C2C3=C(CCCC3=O)Nc3c(-c4ccccc4)c(C)nn32)cc1 (configuration not stated)	51.1*	-5.6	0.8	-0.3	-1.0	·
COc1ccc(CNC(=O)COC(=O)c2cc(-c3ccco3)nc3ccccc23)cc1	56.7*	-7.8	2.7	0.5	0.6	·
SMILES	UBC9 SUMO inh	S1P4 antagonist	p97 inhibitor	DTT redox prof	S1P4 ag	S1P3 antag
CC(=O)c1ccc(NC(=O)Nc2cccnc2)cc1	58.2*	·	·	·	·	·
Cc1cc(/C=N/n2cnnc2)c(C)n1-c1ccc(OCc2ccc(F)cc2)cc1	23.7	-21.5	-0.2	2.8	-0.1	76.9*
O=C(C#Cc1ccccc1)c1cccc([N+](=O)[O-])c1	10.2	11.1	14.7*	-1.9	1.2	·
CCCC(=O)NC(c1ccc(Cl)cc1Cl)c1ccc2cccnc2c1O (configuration not stated)	90.8*	·	·	·	·	·
COc1cccc(/C=N/NC(=O)C(=O)N/N=C/c2cccc(OC)c2O)c1O	70.6*	-1.9	-1.1	-0.4	2.0	-1.2
CC(Oc1ccccc1F)C(=O)NNC(=O)CCNC(=O)c1ccccc1Cl (configuration not stated)	0.0	·	·	·	·	·
CN1CCN(CC(O)Cn2c3ccccc3c3ccccc32)CC1 (configuration not stated)	19.1	·	·	·	·	·
CCCCC(C(=O)OCC)C(N)Cc1ccc(F)cc1 (configuration not stated)	74.0*	-0.4	-0.3	-0.4	0.2	1.3
COc1ccc2nc(-c3ccco3)c(-c3ccco3)nc2c1	71.2*	-5.0	6.9	1.4	2.0	·
CCn1cc(C(=O)N[C@H](C(=O)NCCO)C(C)C)c(=O)c2cc3c(cc21)OCO3	16.6	·	·	·	·	·
Cc1nc2scc(-c3ccc(Cl)cc3)c2c(=O)o1	15.0	-6.0	-8.5	0.0	4.2	·
Cc1[nH]c2c(ccc3cccnc32)c1C	43.0	-6.9	8.2	·	0.4	-3.5
Cc1cc(C)n(Cc2cc(C(=O)O)c3ccccc3n2)n1	13.4	-1.2	-1.4	0.0	1.7	-10.6
COc1ccc(CN2C(=O)Cc3c2nc(N)c2c(N)nc(N4CCOCC4)c(C#N)c32)cc1	100.8*	-10.7	12.8	·	-0.5	-4.8
COCCn1c(N)c(C(=O)NCC2CCCO2)c2nc3ccccc3nc21 (configuration not stated)	90.7*	-9.0	-4.2	-1.4	0.8	·
CCCCNC(=O)CCCn1c(=S)[nH]c2cc3c(cc2c1=O)OCO3	17.9	-17.0	17.3*	-0.6	2.1	·
Nc1cc(N)c(OCC(F)(F)F)cc1OCC(F)(F)F	48.8	-5.2	18.9*	1.8	-0.3	-7.4
Cc1cc(C)c2nc(-c3ccccn3)cc(C(=O)Nc3cc(C)on3)c2c1	-4.5	-1.3	-0.6	0.8	2.0	54.1*
O=C(Oc1ccc[nH]c1=O)c1cc([N+](=O)[O-])cc([N+](=O)[O-])c1	97.5*	-1.9	9.0	·	-0.1	6.8
CC1C(=O)NN=C1C(=O)N/N=C\c1ccc(O)cc1O (configuration not stated)	89.1*	-20.2	-3.1	-0.1	-1.2	17.0
COc1ccc(/C=C/c2nnc(NC(=O)CSc3ccc(C)cc3)s2)cc1	50.1*	4.0	-2.5	·	3.4	-24.9
N#CC1(C#N)[C@@H](C(=O)C23CC4CC(CC(C4)C2)C3)C12CCOCC2	-10.6	-15.6	0.9	0.3	0.2	-11.4

From PubChem
